Measured values taken from ChEMBL document CHEMBL3988442, “University of Dundee, Small-Polar-MMV Screening Library” (2021).
Screen size: about 69,000 compounds; about 950 (1.4%) showed an effect of 50% or more. The entries come from a sample that favours strong results as a whole.

The compounds below were run on Mycobacterium tuberculosis (assay: Cornell M. t heat shock assay; further: in the data most compounds retested in dose-response had high values).
Type: functional, organism-based
Set-up: dose or concentration left out as unconfirmed

SMILES	Percent Effect [%]
CCCn1cnnc1CNC(=O)C1COc2ccc(OC)cc2C1 (stereo not drawn)	-18.38
CNC(C)Cc1ccccc1Sc1ccc(O)cc1.Cl (stereo not drawn)	5.856
O=C(O)C(F)(F)F.O=C([C@H]1C[C@@H]2CCN(C3CCOCC3)C[C@H]2O1)N1CCCC1	-29.11
COc1c(CNC(c2cccc(F)c2)c2nccn2C)c(C)nn1C (stereo not drawn)	-20.66
O=C1C[C@H]2CC[C@@H](CN1)N2C(=O)CCCc1ccc(Cl)cc1	-2.57
CCOC(=O)C(C)Nc1cccc(COCc2ccco2)c1 (stereo not drawn)	104.6
O=C(NC1CC1)[C@@]12CCO[C@@H]1CCN(Cc1ccc3c(c1)OCO3)C2.O=C(O)C(F)(F)F	3.117
O=C(c1ccco1)N1CCc2ncnc(NCc3ccccn3)c2CC1	44.89
CNC(=O)c1cc(C2CCCN2)n[nH]1.Cl (stereo not drawn)	10.86
CCN1CC2(CCOCC2)c2cc(NS(=O)(=O)CC)ccc21.O=C(O)C(F)(F)F	51.54
CCOCC(=O)N1CCC2(CC1)CC(c1ccccc1)CO2 (stereo not drawn)	16.4
Cc1cc(NCCCC(F)(F)F)n2nc(C)cc2n1	87.73
O=c1cc(C2CCNCC2)nc(CCc2ccccn2)[nH]1	6.043
O=C(O)C(F)(F)F.O=C1COC2(CCN(CC3CCC3)CC2)CN1c1cncnc1	-21.31
Cc1sc(NC(=O)CN(C)CCOc2cccc(F)c2)c(C)c1C	3.214
CCCC1CN(CCOc2ccccc2)C(=O)c2cccnc2O1 (stereo not drawn)	-5.894
O=C(O)C(F)(F)F.O=C(O)C(F)(F)F.O=C(O)C(F)(F)F.c1ccc(CN2CCCC3(CCN(Cc4cccs4)C3)C2)nc1 (stereo not drawn)	0.0284
Cc1nc(NC2CCCC2)c2c(n1)c(C)nn2C	15.85
CCN1CCn2c(C)cnc2C12CCN(C(=O)c1ccco1)CC2.O=C(O)C(F)(F)F.O=C(O)C(F)(F)F	-2.925
CCc1noc(CS(=O)(=O)CC=C(C)C)n1	29.3
COc1ccc(CNC(C)c2ccccc2Cl)c(OC)c1OC.Cl (stereo not drawn)	-26.61
CN1CCN(C(=O)CCc2cccnc2)c2ccc(F)cc21	15.62
Cc1cc(C)cc(N2CCN(C(=O)CCN3C[C@@H]4CC[C@H]3C4)CC2=O)c1	-4.633
CC(=O)Nc1ccc(OCc2noc(C(=O)N3CCCCC3)n2)cc1	65.04
COc1ccc(-c2cc3nn(CC(=O)NC(C)C)c(=O)n3c(C)n2)cc1	21.42
NC[C@H]1CC[C@H](C(NC(=O)c2ccccc2)c2ccccn2)CC1 (stereo partly drawn)	15.73
Cc1nc(-c2ccccc2)cc2nn(CC(N)=O)c(=O)n12	80.99
COCC(=O)Nc1nccn1Cc1ccc(Br)cc1	82.4
